Assay results from the supplement of paper PMC10849652.
About 7,900 targets were measured; listed, in parts, are those with a hit and a random draw of the rest. About 0.6% of all pairs of compound and target were hits. Unmarked numbers belong to inactive results.

The targets below were run with CCN(CC)Cc1ccc2cc(COC(=O)Nc3ccc(C(=O)NO)cc3)ccc2c1 [givinostat] (assay: log2 fold change, soluble protein after heating vs DMSO (PISA); higher = thermal stabilisation; K562 cells, 10 uM, 30 min; active = over 0.2 and 3.5 SD of the protein, either way, in both replicates (recomputed)).
Method in brief: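 K562 cells at 2×10^6 cells/mL were treated for 30 min with 10 μM compound, and aliquots were heated for 3 min over 48°C-58°C before pooling. Extraction used PBS with 0.5% NP-40 at 4°C, and soluble protein was the supernatant after 21,000xg for 90 min, measured by TMTpro 16plex LC-MS/MS with channel sums equalised. Thermal stability values, relative to control samples and from duplicates, are log2 fold changes.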

UniProt Q00688, sequence (Q00688 whole entry, looked up): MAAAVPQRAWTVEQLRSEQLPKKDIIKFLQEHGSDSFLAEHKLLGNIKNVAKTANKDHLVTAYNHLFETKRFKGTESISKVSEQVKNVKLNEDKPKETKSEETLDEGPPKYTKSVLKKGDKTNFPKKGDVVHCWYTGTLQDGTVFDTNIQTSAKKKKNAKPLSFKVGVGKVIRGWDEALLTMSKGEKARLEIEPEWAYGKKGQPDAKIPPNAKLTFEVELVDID
UniProt Q9P2D3, sequence (Q9P2D3 whole entry, looked up): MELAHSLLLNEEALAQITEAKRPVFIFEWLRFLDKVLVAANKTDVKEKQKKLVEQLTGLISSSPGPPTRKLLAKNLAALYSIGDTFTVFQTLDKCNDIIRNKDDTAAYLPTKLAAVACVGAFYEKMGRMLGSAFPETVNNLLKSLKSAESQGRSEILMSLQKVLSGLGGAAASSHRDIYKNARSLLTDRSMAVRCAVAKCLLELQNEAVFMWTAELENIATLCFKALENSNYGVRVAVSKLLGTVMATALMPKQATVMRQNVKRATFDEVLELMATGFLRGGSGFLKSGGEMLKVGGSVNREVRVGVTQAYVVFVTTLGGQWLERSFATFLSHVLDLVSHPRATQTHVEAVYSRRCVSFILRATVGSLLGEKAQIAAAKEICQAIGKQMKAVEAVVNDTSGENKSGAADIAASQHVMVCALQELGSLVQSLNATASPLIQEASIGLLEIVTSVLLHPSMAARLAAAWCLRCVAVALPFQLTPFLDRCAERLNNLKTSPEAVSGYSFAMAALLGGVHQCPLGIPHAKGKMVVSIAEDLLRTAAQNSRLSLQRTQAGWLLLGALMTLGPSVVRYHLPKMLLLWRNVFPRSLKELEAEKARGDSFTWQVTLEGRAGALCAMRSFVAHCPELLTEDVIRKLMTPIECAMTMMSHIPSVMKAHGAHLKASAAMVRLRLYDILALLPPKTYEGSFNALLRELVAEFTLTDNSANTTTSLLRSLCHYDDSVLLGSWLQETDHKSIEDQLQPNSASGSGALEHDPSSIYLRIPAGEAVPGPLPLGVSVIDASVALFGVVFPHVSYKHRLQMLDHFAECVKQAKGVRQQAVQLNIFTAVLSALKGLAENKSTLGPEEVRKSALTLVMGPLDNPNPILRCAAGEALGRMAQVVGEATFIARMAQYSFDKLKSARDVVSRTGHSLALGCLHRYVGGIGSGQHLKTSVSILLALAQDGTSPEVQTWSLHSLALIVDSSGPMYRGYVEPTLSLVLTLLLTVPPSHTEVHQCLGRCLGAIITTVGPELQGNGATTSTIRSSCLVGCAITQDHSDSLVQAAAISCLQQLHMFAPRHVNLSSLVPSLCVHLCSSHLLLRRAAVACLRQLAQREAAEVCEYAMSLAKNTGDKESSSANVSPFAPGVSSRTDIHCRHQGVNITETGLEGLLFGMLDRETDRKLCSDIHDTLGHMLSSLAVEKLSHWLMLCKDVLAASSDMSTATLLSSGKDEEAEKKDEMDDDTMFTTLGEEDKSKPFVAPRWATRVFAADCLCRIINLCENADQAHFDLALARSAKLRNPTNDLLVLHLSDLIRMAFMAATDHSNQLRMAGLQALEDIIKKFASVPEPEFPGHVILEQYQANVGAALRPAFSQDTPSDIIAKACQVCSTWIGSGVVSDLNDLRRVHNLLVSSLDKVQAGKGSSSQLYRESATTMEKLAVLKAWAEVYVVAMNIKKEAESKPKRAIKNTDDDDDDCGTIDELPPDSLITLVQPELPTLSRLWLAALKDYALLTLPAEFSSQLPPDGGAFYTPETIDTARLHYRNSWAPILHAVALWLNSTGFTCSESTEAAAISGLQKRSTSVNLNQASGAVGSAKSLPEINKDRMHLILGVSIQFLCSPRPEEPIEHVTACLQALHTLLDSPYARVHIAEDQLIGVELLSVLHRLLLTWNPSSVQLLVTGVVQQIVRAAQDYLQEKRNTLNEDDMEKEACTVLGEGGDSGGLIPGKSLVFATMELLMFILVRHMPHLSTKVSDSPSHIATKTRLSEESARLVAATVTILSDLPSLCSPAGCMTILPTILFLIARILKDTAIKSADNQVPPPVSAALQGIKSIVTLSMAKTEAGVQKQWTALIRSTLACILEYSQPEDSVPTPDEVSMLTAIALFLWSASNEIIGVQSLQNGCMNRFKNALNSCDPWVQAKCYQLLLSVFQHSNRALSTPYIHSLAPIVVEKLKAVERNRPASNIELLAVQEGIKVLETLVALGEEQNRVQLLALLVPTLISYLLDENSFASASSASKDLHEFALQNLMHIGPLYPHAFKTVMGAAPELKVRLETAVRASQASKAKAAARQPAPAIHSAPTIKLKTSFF
UniProt P30519, sequence (P30519 whole entry, looked up): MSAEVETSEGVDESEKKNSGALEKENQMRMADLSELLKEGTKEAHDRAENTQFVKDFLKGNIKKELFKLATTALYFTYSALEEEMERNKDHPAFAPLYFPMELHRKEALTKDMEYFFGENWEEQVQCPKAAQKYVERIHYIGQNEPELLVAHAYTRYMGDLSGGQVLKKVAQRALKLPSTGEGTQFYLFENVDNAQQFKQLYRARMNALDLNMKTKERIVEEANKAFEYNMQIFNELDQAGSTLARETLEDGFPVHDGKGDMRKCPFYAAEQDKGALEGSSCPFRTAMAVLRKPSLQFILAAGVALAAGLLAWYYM
UniProt Q658Y4, sequence (Q658Y4 whole entry, looked up): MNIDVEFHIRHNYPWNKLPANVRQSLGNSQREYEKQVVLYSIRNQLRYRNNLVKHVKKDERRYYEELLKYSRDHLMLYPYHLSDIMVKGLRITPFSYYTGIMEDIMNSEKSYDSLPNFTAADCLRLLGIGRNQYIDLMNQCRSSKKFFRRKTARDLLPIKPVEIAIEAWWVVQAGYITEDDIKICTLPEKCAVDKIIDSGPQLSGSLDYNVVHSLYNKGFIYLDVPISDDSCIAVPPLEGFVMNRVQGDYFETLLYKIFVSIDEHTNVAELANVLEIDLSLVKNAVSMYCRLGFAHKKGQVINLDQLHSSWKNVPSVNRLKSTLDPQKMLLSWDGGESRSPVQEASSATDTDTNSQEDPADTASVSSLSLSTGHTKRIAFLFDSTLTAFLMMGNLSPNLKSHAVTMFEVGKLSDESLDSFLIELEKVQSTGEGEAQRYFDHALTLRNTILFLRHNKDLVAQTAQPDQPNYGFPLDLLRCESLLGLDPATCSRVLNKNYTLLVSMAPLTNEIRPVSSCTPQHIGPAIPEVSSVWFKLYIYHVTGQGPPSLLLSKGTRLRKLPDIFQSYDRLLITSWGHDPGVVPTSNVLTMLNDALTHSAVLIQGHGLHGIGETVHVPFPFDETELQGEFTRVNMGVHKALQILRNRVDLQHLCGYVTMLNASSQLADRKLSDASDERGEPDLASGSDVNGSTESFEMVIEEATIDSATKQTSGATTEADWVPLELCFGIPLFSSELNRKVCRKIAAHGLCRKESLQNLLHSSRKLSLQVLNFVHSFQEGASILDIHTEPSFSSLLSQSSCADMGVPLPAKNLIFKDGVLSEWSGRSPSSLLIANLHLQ
UniProt Q8N9F7, sequence (Q8N9F7 whole entry, looked up): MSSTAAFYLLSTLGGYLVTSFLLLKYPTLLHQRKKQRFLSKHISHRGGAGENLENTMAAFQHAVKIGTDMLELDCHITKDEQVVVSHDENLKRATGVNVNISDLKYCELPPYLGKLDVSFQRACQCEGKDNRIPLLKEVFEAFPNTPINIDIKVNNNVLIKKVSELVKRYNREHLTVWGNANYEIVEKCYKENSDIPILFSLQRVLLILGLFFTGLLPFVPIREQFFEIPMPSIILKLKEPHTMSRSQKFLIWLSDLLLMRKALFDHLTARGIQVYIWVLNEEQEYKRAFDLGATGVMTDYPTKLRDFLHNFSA
UniProt P55084, sequence (P55084 whole entry, looked up): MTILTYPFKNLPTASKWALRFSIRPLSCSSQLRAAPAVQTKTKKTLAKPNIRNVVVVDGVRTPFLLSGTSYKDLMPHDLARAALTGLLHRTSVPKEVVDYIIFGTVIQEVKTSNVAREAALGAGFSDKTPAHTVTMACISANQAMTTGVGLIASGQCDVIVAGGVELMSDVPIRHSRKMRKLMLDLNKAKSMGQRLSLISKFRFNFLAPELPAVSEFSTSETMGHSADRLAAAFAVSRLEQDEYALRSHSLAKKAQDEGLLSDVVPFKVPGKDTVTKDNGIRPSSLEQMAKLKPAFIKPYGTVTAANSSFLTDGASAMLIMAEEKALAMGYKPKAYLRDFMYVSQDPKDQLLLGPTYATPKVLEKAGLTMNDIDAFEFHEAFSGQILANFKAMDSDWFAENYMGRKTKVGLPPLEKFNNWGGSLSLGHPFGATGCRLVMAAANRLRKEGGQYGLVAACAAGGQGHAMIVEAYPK
UniProt Q96I24, sequence (Q96I24 whole entry, looked up): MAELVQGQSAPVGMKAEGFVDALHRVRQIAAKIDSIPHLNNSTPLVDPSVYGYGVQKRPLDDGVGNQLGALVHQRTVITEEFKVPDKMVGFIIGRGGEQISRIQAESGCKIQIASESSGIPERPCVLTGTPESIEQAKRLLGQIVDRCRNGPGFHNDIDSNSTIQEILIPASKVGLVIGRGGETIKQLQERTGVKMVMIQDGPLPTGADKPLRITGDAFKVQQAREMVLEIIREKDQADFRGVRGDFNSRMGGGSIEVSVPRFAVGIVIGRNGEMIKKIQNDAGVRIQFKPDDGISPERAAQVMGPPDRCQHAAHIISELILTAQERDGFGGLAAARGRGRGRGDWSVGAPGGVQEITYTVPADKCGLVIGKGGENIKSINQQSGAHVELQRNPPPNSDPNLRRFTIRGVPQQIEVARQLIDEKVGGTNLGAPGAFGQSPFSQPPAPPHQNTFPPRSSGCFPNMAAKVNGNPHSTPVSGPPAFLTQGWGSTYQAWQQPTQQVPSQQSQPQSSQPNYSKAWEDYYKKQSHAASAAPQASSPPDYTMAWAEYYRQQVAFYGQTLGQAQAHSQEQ
UniProt P52657, sequence (P52657 whole entry, looked up): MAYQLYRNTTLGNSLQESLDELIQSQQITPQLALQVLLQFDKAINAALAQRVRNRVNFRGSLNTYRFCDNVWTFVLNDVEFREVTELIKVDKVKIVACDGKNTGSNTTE

Target	log2 fold change
HADHB (UniProt P55084)	0.064
GDPD1 (UniProt Q8N9F7)	-0.046
HBZ (UniProt P02008)	-0.052
FNTA (UniProt P49354)	-0.052
FUBP3 (UniProt Q96I24)	-0.023
FAM91A1 (UniProt Q658Y4)	0.024
GTF3C4 (UniProt Q9UKN8)	-0.007
HSPA8 (UniProt E9PK54)	0.167
GNPAT (UniProt O15228)	0.022
GTF2A2 (UniProt P52657)	-0.044
HBA1 (UniProt P69905)	-0.061
GDI1 (UniProt P31150)	-0.032
HMOX2 (UniProt P30519)	0.015
HMGN2 (UniProt P05204)	-0.019
GYG1 (UniProt P46976)	0.027
FKBP3 (UniProt Q00688)	-0.023
HEATR5B (UniProt Q9P2D3)	0.07
FKBP4 (UniProt Q02790)	0.012
H2AFX (UniProt P16104)	0.328
GUSB (UniProt P08236)	-0.501 (active)
HDAC6 (UniProt Q9UBN7)	1.03 (active)
FBXO42 (UniProt Q6P3S6)	0.09
HP1BP3 (UniProt Q5SSJ5)	0.031
GEMIN5 (UniProt Q8TEQ6)	-0.1
